Dicer inh: inhibitors of Dicer pre-microRNA processing, primary screen, biochemical, cat-ELCCA, chemiluminescence; Endoribonuclease Dicer (Homo sapiens), Q9UPY3; cat-ELCCA pre-miR-21 Dicer processing; hits give high values; z-score at 25 µM; actives 6% (n = 47,000); in the data active = z-score above about 3, passing the limit was not always enough;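 note: plate controls were vehicle for no effect and no enzyme for full effect; higher signal means more uncleaved substrate so more Dicer inhibition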
Starred values were filed as active, the others as inactive. The entries come from a sample that favours hits as a whole.

SMILES | Dicer inh
CC(C)C(=O)N(c1ccc2oc(=O)sc2c1)S(=O)(=O)c1ccccc1 | 2.6
O=C(CCCOc1ccccc1)NC1CCSC1=O (configuration not stated) | 0.4
CS(=O)c1ccccc1-n1c(=O)n(Cc2ccccc2F)c(=O)c2[nH]cnc21 (configuration not stated) | -1.4
CC1(C)OC(=O)C(=Cc2cc(Br)cs2)C(=O)O1 | -0.14
CCOC(=O)CC(=O)CSc1nc(C)c(C)c(C)c1C#N | 0.68
C=CCN1C(=O)C2(/C(=C(/O)c3ccc(F)cc3)C(=O)C(=O)N2CCN2CCOCC2)c2ccccc21 (configuration not stated) | 4.5*
O=C1c2cccc3c(N4CCOCC4)ccc(c23)C(=O)N1c1cccc(Cl)c1 | 0.29
COc1ccc(OC)c(-c2noc(CSc3nc4ccccc4[nH]3)n2)c1 | 0.06
CC1=CC(C)(C)Nc2ccc(OC(=O)c3cccc(Br)c3)cc21 | 3.1*
CCC(C)NC(=O)c1cnn2c1NC(c1ccc(Br)cc1)CC2C(F)(F)F (configuration not stated) | 1.1
CC1CN(c2ncc(C(=O)OCc3ccc(Cl)cc3)c(C(F)(F)F)n2)CC(C)O1 (configuration not stated) | -1.8
C=C(C)CSc1nnc2c(n1)[nH]c1ccccc12 | 3.6*
CC1CCCCN1C(=O)Cn1cc(C(=O)c2cccs2)c2ccccc21 (configuration not stated) | 0.53
CCOc1ccccc1Nc1cc(C)nc2ccc(OC)cc12 | 1.7
O=C(O)c1nn2c(c1Br)NC(c1ccccc1)CC2C(F)(F)F (configuration not stated) | -0.34
COc1cc(C2CC(=O)Nc3nc(N)[nH]c(=O)c32)ccc1OCc1ccccc1Cl (configuration not stated) | 0.25
CCOc1cc(C2Nc3ccccc3NC3=C2C(=O)CC(c2ccccc2)C3)ccc1O (configuration not stated) | 3
O=C(OCCO)c1cccc2c1-c1ccccc1C2=O | 0.34
Clc1ccc(-n2nnnc2CC2N(c3ccccc3)CCN2c2ccccc2)cc1 | 1.7
CCOC(=O)c1ccc(NC(N)=S)cc1 | -0.12
CN(C)/C=N/c1c(C#N)cnn1-c1ccc([N+](=O)[O-])cc1 | -1.7
CCSCCOC(=O)C1=C(C)NC2=C(C(=O)CCC2)C1c1cccc(Oc2ccccc2)c1 (configuration not stated) | 6*
Cc1ccc(/C(O)=C2/C(=O)C(=O)N(CCCN(C)C)C23C(=O)N(C)c2ccccc23)cc1F (configuration not stated) | -0.29
c1ccc(-c2cc(N3CCOCC3)c3ccccc3n2)cc1 | 1.1
CCOC(=O)Cc1n[nH]c(=O)[nH]c1=O | -0.76
SMILES | Dicer inh
CSc1cccc(NC(=O)c2sc3nc(C)cc(C)c3c2N)c1 | -0.06
Cc1n[nH]c(=O)nc1NCCCN(C)C | -1.4
O=C(O)c1ccc(-n2nnnc2SCc2ccccc2Br)cc1 | 0.34
Cc1nnsc1-c1n[nH]c(=S)n1C1CC1 | -1.4
O=S(=O)(c1cc(C(F)(F)F)cc(C(F)(F)F)c1)N1CCc2c([nH]c3ccccc23)C1C(F)(F)F (configuration not stated) | 3.5*
CCOC(=O)c1ccc2c(c1)C1C=CCC1C(c1ccccc1)N2 (configuration not stated) | -0.56
Cn1[nH]c(=O)c2cnc3c(F)cc(F)cc3c21 | 0.47
CCCCCCC(C)(SCC(=O)O)SCC(=O)O | 0.16
COC(=O)c1sccc1Oc1nccc(C(F)(F)F)n1 | -0.41
Cc1ccc(OCCSc2nc(N)cc(N)n2)c(C(C)C)c1 | 4.9*
Cc1ccccc1-c1nc2cc(NCc3cccs3)ccc2o1 | 8.2*
NS(=O)(=O)c1ccc(NC(=O)CCC(=O)O)cc1 | 3.4*
Oc1ccccc1C1=NN2C(C1)c1cc(Cl)ccc1OC2c1cccnc1 (configuration not stated) | 4.8
CCOc1ccc(N2CC(C(N)=O)CC2=O)cc1 (configuration not stated) | 0.5
Cc1ccc(C(=O)Nc2cc(C#N)c3sc4ccccc4n3c2=O)cc1 | 4.8*
Cc1ccc(CSc2nc(C)cc(=O)[nH]2)cc1 | -1.6
O=[N+]([O-])c1cccc2cn[nH]c12 | -0.78
O=C(c1ccc2c(c1)C1C3CCC(C3)C1C(c1ccccc1)N2)N1CCOCC1 (configuration not stated) | 0.16
CN(C)CCN1C(=O)C(O)=C(C(=O)c2cc3ccccc3o2)C1c1ccc(O)cc1 (configuration not stated) | 0.61
FC(F)(F)c1ccc(Oc2ccc(Oc3ccc(C(F)(F)F)cn3)cc2)nc1 | 1.6
CC(=O)CSc1nc(C(C)=O)ccc1C#N | 1.6
Cc1[nH]c2ccccc2c1C1(O)C(=O)N(C/C=C/c2ccccc2)c2ccccc21 (configuration not stated) | -0.55
Cn1c(N)c(C(=O)N/N=C/c2ccccc2)sc1=S | -0.88
Cc1ccc2c(c1)N(C(=O)NC1CCCCC1)C(C)(C)CC2C (configuration not stated) | 3.2*
N#CC(C(=O)c1cccc(C(F)(F)F)c1)=C1SCCCCS1 | 0.81
SMILES | Dicer inh
O=c1ccn(Cc2ccccc2)c(=O)[nH]1 | 0.74
Brc1ccc2c(c1)CN(C1CCCCC1)CO2 | 1.5
CC12CCC(c3c1noc3C(F)(F)F)C2(C)C (configuration not stated) | 1
CCOC(=O)c1sc2nc(C)n(C)c(=O)c2c1C | -1.3
O=C1C2C3c4ccccc4C(c4ccccc43)C2C(=O)N1c1ccncc1 (configuration not stated) | 0.19
CN1C(=O)CC(NCc2ccc3c(c2)OCO3)C1=O (configuration not stated) | -0.41
O=C(O)CCC(=O)N1N=C(c2cccs2)CC1c1ccccc1F (configuration not stated) | 1.8
Cc1cc(C)c2c(N)c(C(=O)c3ccccc3Cl)sc2n1 | -2.3
Cc1ccc(S(=O)(=O)Oc2cc(=O)n(C)c3ccccc23)cc1 | -0.45
COc1ccccc1N1CCN(C(=O)[C@H](C)N2CCN(c3nc4cc(Cl)ccc4s3)CC2)CC1 | 0.11
Cc1c(Cl)cccc1N1C(=O)C2C(c3ccccc3)OC3(C(=O)c4ccccc4C3=O)C2C1=O (configuration not stated) | 0.46
Cc1nn(C(=O)Nc2cccc(C(F)(F)F)c2)c(C)c1Sc1ccc(C(F)(F)F)cn1 | -2.3
CCOC(=O)COc1ccc2c(C)c(Cc3c(Cl)cccc3Cl)c(=O)oc2c1 | 3.3*
O=S(=O)(Nc1ccccc1N1CCOCC1)c1ccc(S(=O)(=O)c2ccccc2)s1 | 0.33
Clc1ccc(-c2ncnn2-c2ccc(Cl)cc2)cc1 | 0.88
O=C(COC(=O)c1ccc(C(O)c2ccccc2)cc1)c1ccccc1 (configuration not stated) | 4*
Cc1cc(C)cc(Oc2coc3cc(O)ccc3c2=O)c1 | 4.3*
S=c1[nH]nc(Nc2ccccc2Cl)s1 | -1.7
CCc1ccc(CN2CCN(C3CCCCC3)CC2)cc1 | 2.5
Cc1ccc(-c2cn3c4ccccc4nc3n2CCO)cc1 | 1.3
CCOc1ccc(C2Nc3ccc(C)cc3-c3cc(C)nn32)cc1 (configuration not stated) | 1.5
Cc1cccc2nc(CSc3nncn3-c3ccccc3)cn12 | -0.94
O=C1OC(Nc2ccccc2SCc2ccccc2Cl)c2ccccc21 (configuration not stated) | 3.3*
Cc1c(C)c(C)c(S(=O)(=O)Nc2ccccc2N)c(C)c1C | 13*
CCOC(=O)c1cnc(SCC(=O)c2ccc(Cl)cc2)[nH]1 | -0.43
SMILES | Dicer inh
COc1cc(-n2c(SCC(=O)c3ccccc3)nc3ccccc3c2=O)c(OC)cc1Cl | -0.01
O=c1c(Cc2ccc(Cl)cc2)c(-c2ccccc2)sc2ccccc12 | -1.5
CN1CCN(C(c2cccs2)N2CCN(C)CC2)CC1 | 4.6*
Cc1cc(=O)[nH]c(SCC(=O)c2c[nH]c3ccccc23)n1 | 0.6
CCCCCC(=O)Nc1nc2c(s1)CCc1cc(OC)ccc1-2 | -4.1
Cc1ccc(S(=O)(=O)/N=S(\C)c2ccc(OCc3ccccc3)cc2)cc1 (configuration not stated) | -1.2
Cn1c(O)c(C=Nc2ccc(Cl)cc2Cl)c(=O)n(C)c1=O | -0.57
O=C(Nc1ccc2oc3ncccc3c(=O)c2c1)c1ccc([N+](=O)[O-])cc1 | -1.4
CCCN1C(=O)C(O)(CC(=O)c2ccc(C)s2)c2ccccc21 (configuration not stated) | -0.54
COc1ccc(/C(O)=C2/C(=O)C(=O)N(CCc3ccccc3)C2c2ccc(Br)cc2)cc1 (configuration not stated) | 0.38

High-throughput results deposited in PubChem by Center for Chemical Genomics, University of Michigan.
